Measurements taken from PubChem BioAssay.
The source made the active and inactive calls.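 Rule for the calls, unless noted: active = inhibition of the reporter signal at or above 50%; inactive = inhibition below 50%.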

Tests used:
[1] = inhibitors of TNFa-induced NFkB p65 translocation, primary screen, imaging, HUVEC, MLSMR starter and 10KST1 sets (AID 438;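 active = inhibition above 20% together with a positive visual image hit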;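 note: compound added about 3h40 before a 20 min TNFalpha stimulation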;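 for inhibition: signal is the nuclear over cytoplasmic p65 intensity ratio per well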); conditions: HUVEC TNFa-induced p65 nuclear translocation; cell count: measured here: nuclei count (cytotoxicity indicator), at 2.08 µM; inhibition: at 2 µM, stronger effect = higher value, 0% TNFa-plus-vehicle, 100% no-TNFa wells
[2] = inhibitors of mutant huntingtin aggregation, primary screen, imaging, exon1htt(103Q)mCFP cells, high-content imaging (AID 483;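 active = visual image review flags a hit and inhibition of aggregation exceeds 20%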;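 note: compound exposure lasted 3 days before fixation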;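 for nuclei count: percent of the per-plate median nuclei count of sample wells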); conditions: exon1htt(103Q)mCFP cell line, aggregate imaging, at 2 µM; inhibition of aggregation: stronger effect = higher value; nuclei count: measured here: cell count, toxicity
[3] = inhibitors of E-selectin induction by TNFa, primary screen, imaging, HUVEC, immunofluorescence, MLSMR starter and 10KST1 sets (AID 487;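 active = visually confirmed hit in the image check and inhibition above 20%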;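 for inhibition: signal is fraction of cell area covered by stained E-selectin grains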;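 for nuclei count: 100% = median nuclei count of all wells on the same plate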); conditions: HUVEC TNFalpha-induced E-selectin immunofluorescence imaging, at 2 µM; inhibition: stronger effect = higher value; nuclei count: measured here: cell number, toxicity
[4] = molecular target: Voltage-gated potassium channel subunit beta-2 (Rattus norvegicus) (UniProt P62483); test: KvBeta enzyme negative modulators, primary screen, biochemical, NADPH fluorescence (AID 622;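 active = fluorescence slope higher than the sample average by over 3 SD, cut at about -0.22 in these data, passing the limit was not always enough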;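 note: slope of raw intensity against log time taken from 70 to 1610 s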); conditions: recombinant KvBeta, 4-cyanobenzaldehyde reduction, at 10 µM, stronger effect = higher value
[5] = molecular target: Voltage-gated potassium channel subunit beta-2 (Rattus norvegicus) (UniProt P62483); test: KvBeta positive modulators, primary screen, biochemical, NADPH fluorescence (AID 623;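 active = NADPH fluorescence slope more negative than the mean of all samples by about 3 SD, 99.7% confidence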;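 note: fluorescence intensity change per second fitted from 20 to 320 s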); conditions: Recombinant KvBeta, NADPH fluorescence decrease slope, 10 min; at 10 µM; stronger effect = lower value
[6] = molecular target: Alpha-2C adrenergic receptor (Homo sapiens) (UniProt P18825); test: modulators of alpha2C/GIRK thallium flux, primary screen, cell-based, HEK293 alpha2C/GIRK1/2 (AID 624;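 active = fluorescence slope after compound addition differing from the mean of all screened samples at 99.7% confidence, in either direction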;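 note: slope of fluorescence ratio to pre-addition baseline per second over 15 to 24 s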); conditions: thallium flux BTC fluorescence, at 10 µM, actives lie on both sides
[7] = inhibitors of Sendai virus-induced IRF3 signaling, primary screen, TLR/RLR signaling modifier project, cell-based, Sendai virus stimulus, luciferase, 10K MLSCN set (AID 602276;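 active = inhibition at or above 50% at 10 µM; inactive = inhibition below 50%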;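 note: firefly luciferase from ISG56 promoter only with Renilla not read in this screen; 0% = Sendai virus plus DMSO and 100% = medium plus DMSO without virus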); conditions: HEK293 RL24 IRF3 luciferase reporter, at 10 µM, stronger effect = higher value
[8] = inhibitors of poly I:C-induced TLR3 signaling, primary screen, cell-based, poly I:C stimulus, luciferase, 10K MLSCN set (AID 602277); conditions: HEK293-TLR3 RL24 IRF3 luciferase reporter, at 10 µM, stronger effect = higher value

Sequence of Voltage-gated potassium channel subunit beta-2 (Rattus norvegicus) (P62483 whole entry, looked up): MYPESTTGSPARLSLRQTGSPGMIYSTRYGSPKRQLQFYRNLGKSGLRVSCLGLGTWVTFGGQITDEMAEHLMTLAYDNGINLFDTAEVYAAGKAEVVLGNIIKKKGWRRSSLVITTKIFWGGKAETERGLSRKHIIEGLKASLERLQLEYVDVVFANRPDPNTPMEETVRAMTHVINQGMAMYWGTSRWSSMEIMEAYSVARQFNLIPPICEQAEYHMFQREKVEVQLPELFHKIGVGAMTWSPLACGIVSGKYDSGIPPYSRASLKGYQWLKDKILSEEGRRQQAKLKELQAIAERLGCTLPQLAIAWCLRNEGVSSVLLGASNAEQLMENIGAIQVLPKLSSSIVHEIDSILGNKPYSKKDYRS
Sequence of Alpha-2C adrenergic receptor (Homo sapiens) (P18825 whole entry, looked up): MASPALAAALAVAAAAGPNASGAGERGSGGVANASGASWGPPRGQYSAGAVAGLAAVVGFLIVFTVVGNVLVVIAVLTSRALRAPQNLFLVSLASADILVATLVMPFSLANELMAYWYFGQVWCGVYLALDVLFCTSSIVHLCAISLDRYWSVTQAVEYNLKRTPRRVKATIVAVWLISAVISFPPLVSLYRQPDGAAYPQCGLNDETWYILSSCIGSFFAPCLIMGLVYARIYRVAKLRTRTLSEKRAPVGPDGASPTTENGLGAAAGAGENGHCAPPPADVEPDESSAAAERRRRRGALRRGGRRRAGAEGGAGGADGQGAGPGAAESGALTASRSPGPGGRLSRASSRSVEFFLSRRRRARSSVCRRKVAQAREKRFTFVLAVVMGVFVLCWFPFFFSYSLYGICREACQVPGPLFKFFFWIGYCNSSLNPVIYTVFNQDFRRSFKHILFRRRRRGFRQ

Row | Structure (SMILES) | cell count [1] | inhibition [1] | inhibition of aggregation [2] | nuclei count [2] [%] | inhibition [3] | nuclei count [3] [%] | fluorescence slope [4] | NADPH fluorescence slope [5] | slope [6] | inhibition [7] | inhibition [8]
1 | CC1=C(C(=O)OCc2ccccc2)C(c2ccco2)n2ncnc2N1 (centres undefined) | 811 | -2.8% (inactive) | 7% (inactive) | 117 | -31.8% (inactive) | 109 | -0.595 (inactive) | 4.7e-06 (inactive) | 0.00658 (inactive) | 9.4% (inactive) | 25.1% (inactive)
2 | CS(=O)(=O)N1CCCC(C(=O)N2CCOCC2)C1 (centres undefined) | 683 | 1.2% (inactive) | 9.8% (inactive) | 92 | -142% (inactive) | 116 | -0.566 (inactive) | 6.2e-06 (inactive) | 0.00664 (inactive) | 11.5% (inactive) | 3.97% (inactive)
3 | COc1ccc(CN(C(=O)CSc2nnc(-c3ccccc3F)o2)c2ccc(F)cc2)cc1 | 560 | -14.3% (inactive) | 15% (inactive) | 85.2 | -118% (inactive) | 123 | -0.421 (inactive) | -3.9e-05 (inactive) | 0.0074 (inactive) | 8.03% (inactive) | 9.3% (inactive)
4 | O=C(Nc1cccnc1)c1noc2c1CCCCC2 | 253 | -3.9% (inactive) | 14.8% (inactive) | 98.5 | -1.4% (inactive) | 113 | -0.325 (inactive) | -1.6e-05 (inactive) | 0.00304 (inactive) | 33.4% (inactive) | -4.09% (inactive)
5 | CCOC(=O)CSc1ncnc2c1cnn2-c1ccc(C)cc1 | 296 | 2.4% (inactive) | -24.2% (inactive) | 108 | -3.4% (inactive) | 129 | -0.581 (inactive) | -2e-05 (inactive) | 0.00447 (inactive) | 22.8% (inactive) | 21.8% (inactive)
6 | COCCN1CCN(c2c(C)c(C)nc3cc(-c4cccc(OC)c4)nn23)CC1 | 367 | -6.1% (inactive) | -9.2% (inactive) | 80.5 | -52.9% (inactive) | 106 | -0.567 (inactive) | -3.9e-05 (inactive) | 0.0105 (inactive) | 15.2% (inactive) | 16.1% (inactive)
7 | CCN1CCCC1CNC(=O)CS(=O)(=O)Cc1nc(-c2ccccc2C)oc1C (centres undefined) | 834 | -0.6% (inactive) | 3.2% (inactive) | 104 | -87.9% (inactive) | 126 | -0.511 (inactive) | -3e-05 (inactive) | 0.00452 (inactive) | 5.3% (inactive) | 46.5% (inactive)
8 | CCCCCn1c(CN2CCN(C(=O)OCC)CC2)nc2c1c(=O)[nH]c(=O)n2C | 245 | 0.8% (inactive) | 10.4% (inactive) | 105 | 16.4% (inactive) | 78.3 | -0.564 (inactive) | 7.1e-06 (inactive) | 0.00615 (inactive) | 28.1% (inactive) | 19.9% (inactive)
9 | COc1ccc(-c2nc(C#N)c(NCCCN(C)C)o2)cc1OC | 713 | -9.1% (inactive) | -8.5% (inactive) | 99.3 | -8.3% (inactive) | 98.4 | -0.222 (active) | -1.8e-06 (inactive) | 0.00305 (inactive) | 1.52% (inactive) | 33.3% (inactive)
10 | COc1cc(C2c3c(oc4ccccc4c3=O)C(=O)N2c2ccc(C)cn2)ccc1O (centres undefined) | 464 | 2.1% (inactive) | 8.8% (inactive) | 107 | -49% (inactive) | 122 | -0.598 (inactive) | -4.5e-05 (inactive) | 0.00645 (inactive) | -5.41% (inactive) | 7.4% (inactive)
11 | COc1ccc(-c2nnc(SCC(=O)NC(C)c3ccccc3)o2)cc1 (centres undefined) | 617 | 4.4% (inactive) | -59% (inactive) | 104 | -7.4% (inactive) | 111 | -0.593 (inactive) | -2.5e-05 (inactive) | 0.00661 (inactive) | 5.82% (inactive) | 18.9% (inactive)
12 | Cc1c(C(=O)NC2CCCc3ccccc32)oc2ccc(S(=O)(=O)N3CCOCC3)cc12 (centres undefined) | 500 | -3% (inactive) | 27.1% (inactive) | 76.4 | -32.9% (inactive) | 110 | -0.489 (inactive) | -6.3e-05 (inactive) | 0.0079 (inactive) | 17.5% (inactive) | 14.6% (inactive)
13 | O=C(CSc1nc2ccccc2o1)Nc1ccccc1 | 728 | 11.1% (inactive) | 0.9% (inactive) | 100 | -10.4% (inactive) | 106 | -0.285 (inactive) | -8e-06 (inactive) | 0.00667 (inactive) | -21.3% (inactive) | -87.6% (inactive)
14 | CC(C)NC(=O)CSCc1ccccc1Cl | 350 | 12.5% (inactive) | 6.1% (inactive) | 100 | -0.7% (inactive) | 110 | -0.5 (inactive) | -1.3e-05 (inactive) | 0.00508 (inactive) | 9.82% (inactive) | 0.78% (inactive)
15 | O=C(CCn1c(=S)[nH]c2ccccc2c1=O)NCC1CCCO1 (centres undefined) | 491 | 9.4% (inactive) | 6% (inactive) | 99.2 | 8% (inactive) | 109 | -0.622 (inactive) | -8.8e-06 (inactive) | 0.0038 (inactive) | 8.18% (inactive) | 2.45% (inactive)
16 | CCCCOc1ccc(C(=O)N2CCC(C)CC2)cc1 | 323 | 7.9% (inactive) | -8.4% (inactive) | 99.9 | -13.8% (inactive) | 87 | -0.434 (inactive) | -5.1e-05 (inactive) | 0.00442 (inactive) | -4.61% (inactive) | -21% (inactive)
17 | COc1ccc(C(=O)CN2C3=NCCCN3c3ccccc32)cc1OC | 335 | -3.1% (inactive) | -14.2% (inactive) | 76.5 | 22.7% (inactive) | 93.6 | -0.475 (inactive) | -4.1e-05 (inactive) | 0.00312 (inactive) | 10.4% (inactive) | 28.8% (inactive)
18 | Cc1ccc(-c2cc(C(=O)Nc3cc(C)on3)c3ccccc3n2)c(C)c1 | 688 | 1.1% (inactive) | 11.6% (inactive) | 111 | -17.5% (inactive) | 115 | -0.543 (inactive) | -4.3e-05 (inactive) | 0.00596 (inactive) | 10.5% (inactive) | 38.8% (inactive)
19 | CSc1c(C#N)c(N)c(C#N)c2c1COC(C)(C)C2 | 723 | -2.6% (inactive) | -6.1% (inactive) | 83 | -34% (inactive) | 103 | -0.501 (inactive) | -4.2e-05 (inactive) | 0.00561 (inactive) | 17.3% (inactive) | 25.5% (inactive)
20 | CCOC(=O)/C(C#N)=C(/C)c1ccc(OC)cc1 | 323 | -9.6% (inactive) | -28.9% (inactive) | 120 | -50.1% (inactive) | 120 | -0.515 (inactive) | -4.3e-06 (inactive) | 0.00405 (inactive) | 5.07% (inactive) | -13.7% (inactive)
21 | CCOC(=O)c1[nH]c(=O)c2ccccc2c1O | 367 | -3.9% (inactive) | 2.9% (inactive) | 96.9 | -0.2% (inactive) | 116 | -0.512 (inactive) | -1.7e-05 (inactive) | 0.00472 (inactive) | -11.9% (inactive) | -8.42% (inactive)
22 | C=CCn1c(SCC(=O)Nc2ccccc2OC)nnc1-c1ccccn1 | 684 | 9.1% (inactive) | 32.8% (inactive) | 65.8 | -6.9% (inactive) | 113 | -0.344 (inactive) | -2.6e-05 (inactive) | 0.0051 (inactive) | 7.11% (inactive) | 18.2% (inactive)
23 | NC(=O)c1sc2nc3c(c(-c4ccco4)c2c1N)CCC3 | 365 | 5.8% (inactive) | 1.6% (inactive) | 87.8 | -32.2% (inactive) | 121 | -0.366 (inactive) | -6.5e-05 (inactive) | 0.00352 (inactive) | 16.4% (inactive) | -2.19% (inactive)
24 | CC(=O)NC(CCS(C)(=O)=O)C(=O)Nc1cccc(C)c1 (centres undefined) | 600 | 8.7% (inactive) | 2.5% (inactive) | 110 | 21.6% (inactive) | 95.7 | -0.579 (inactive) | 1.1e-05 (inactive) | 0.00598 (inactive) | -14.8% (inactive) | -1.13% (inactive)
25 | O=C(CCN1C(=O)c2ccccc2C1=O)NCCN1CCOCC1 | 377 | -10.6% (inactive) | 10.7% (inactive) | 96.7 | -6% (inactive) | 97 | -0.452 (inactive) | 2.7e-05 (inactive) | 0.00342 (inactive) | -7.29% (inactive) | 20.7% (inactive)
26 | O=C(CNC(=O)c1ccccc1C(=O)O)c1ccccc1 | 653 | 1.8% (inactive) | 9.6% (inactive) | 105 | -147% (inactive) | 124 | -0.42 (inactive) | 1.4e-05 (inactive) | 0.00616 (inactive) | -17.6% (inactive) | -49% (inactive)
27 | CCCCOc1ccc(CSc2n[nH]c(C)n2)cc1 | 243 | 0.2% (inactive) | -0.4% (inactive) | 86.8 | 5.3% (inactive) | 96.6 | -0.435 (inactive) | 2.4e-05 (inactive) | 0.00825 (inactive) | -55.7% (inactive) | -90.2% (inactive)
28 | CSCSC1=C(C#N)C(c2ccc(Cl)cc2)C(C(C)=O)=C(C)N1 (centres undefined) | 324 | -1% (inactive) | -2.2% (inactive) | 112 | -47.6% (inactive) | 102 | -0.451 (inactive) | -0.00017 (inactive) | 0.00657 (inactive) | 10.5% (inactive) | 23.2% (inactive)
29 | COc1ccc(CC(NC(C)=O)C(=O)N2CCN(C(=O)N(C(C)C)C(C)C)CC2)cc1 (centres undefined) | 309 | -4% (inactive) | -9.5% (inactive) | 91.9 | -29.4% (inactive) | 100 | -0.397 (inactive) | -6.6e-05 (inactive) | 0.00701 (inactive) | 4.31% (inactive) | 3.57% (inactive)
